Data published in PubChem BioAssay AID1159580 (chemical genetic matrix, 2015).
Out of some 5,500 compounds screened, about 2,000 (36%) were called active. Inconclusive results (about 18%) are left out. Cut-off read from the data, not from the text of the source: active = normalized growth mostly below about 0.91 (no sharp cut-off); inconclusive = no clear call, values can overlap the other calls; inactive = mostly above about 0.92. The list shows a part of the results.

Assay: chemical genetic growth profiling, strain panel (AID 1159580);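 note: tested at 20 µM; growth read once vehicle control cultures reached saturation at 30 °C; 1 = growth at the plate median or of vehicle wells; lower values mean less growth of the strain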
Settings: growth OD
[1] = S. cerevisiae deletion strains, locus YAL013W, strain DEP1, stronger effect = lower value
[2] = S. cerevisiae deletion strains, locus YBR229C, strain ROT2, stronger effect = lower value
[3] = S. cerevisiae deletion strains, locus YCL061C, strain MRC1, stronger effect = lower value
[4] = S. cerevisiae deletion strains, locus YDL101C, strain DUN1, stronger effect = lower value
[5] = S. cerevisiae deletion strains, locus YDL134C, strain PPH21, stronger effect = lower value
[6] = S. cerevisiae deletion strains, locus YDR150W, strain NUM1, stronger effect = lower value
[7] = S. cerevisiae deletion strains, locus YEL061C, strain CIN8, stronger effect = lower value
[8] = S. cerevisiae deletion strains, locus YGR078C, strain PAC10, stronger effect = lower value
[9] = S. cerevisiae deletion strains, locus YGR229C, strain SMI1, stronger effect = lower value
[10] = S. cerevisiae deletion strains, locus YHR030C, strain SLT2, stronger effect = lower value
[11] = S. cerevisiae deletion strains, locus YHR087W, strain rtc3, stronger effect = lower value
[12] = S. cerevisiae deletion strains, locus YJL187C, strain SWE1, stronger effect = lower value
[13] = S. cerevisiae deletion strains, locus YJR043C, strain POL32, stronger effect = lower value
[14] = S. cerevisiae deletion strains, locus YJR075W, strain HOC1, stronger effect = lower value
[15] = S. cerevisiae deletion strains, locus YLR039C, strain RIC1, stronger effect = lower value
[16] = S. cerevisiae deletion strains, locus YLR058C, strain SHM2 (second series), stronger effect = lower value
[17] = S. cerevisiae deletion strains, locus YLR085C, strain ARP6, stronger effect = lower value
[18] = S. cerevisiae deletion strains, locus YLR262C, strain YPT6, stronger effect = lower value
[19] = S. cerevisiae deletion strains, locus YML094W, strain GIM5, stronger effect = lower value
[20] = S. cerevisiae deletion strains, locus YMR219W, strain ESC1, stronger effect = lower value
[21] = S. cerevisiae deletion strains, locus YNL153C, strain GIM3, stronger effect = lower value
[22] = S. cerevisiae deletion strains, locus YNL298W, strain CLA4 (second series), stronger effect = lower value
[23] = S. cerevisiae deletion strains, locus YNL322C, strain KRE1, stronger effect = lower value
[24] = S. cerevisiae deletion strains, locus YNR030W, strain Alg12, stronger effect = lower value
[25] = S. cerevisiae deletion strains, locus YOL006C, strain TOP1, stronger effect = lower value
[26] = S. cerevisiae deletion strains, locus YPL055C, strain LGE1, stronger effect = lower value
[27] = S. cerevisiae deletion strains, locus YPL241C, strain CIN2, stronger effect = lower value
[28] = S. cerevisiae deletion strains, locus YPR135W, strain CTF4, stronger effect = lower value
[29] = S. cerevisiae strains, strain wild type, stronger effect = lower value
[30] = S. cerevisiae deletion strains, locus YKL190W, strain CNB1, stronger effect = lower value
[31] = S. cerevisiae deletion strains, locus YMR263W, strain SAP30, stronger effect = lower value
[32] = S. cerevisiae deletion strains, locus YNL128W, strain TEP1, stronger effect = lower value

Measured: normalized growth

Cc1ccc(COc2ccc(C)nc2[N+](=O)[O-])cc1
inactive: [1] 0.977 | [2] 0.932 | [3] 0.946 | [4] 0.905 | [6] 0.854 | [7] 0.922 | [9] 0.958 | [11] 0.959 | [16] 0.954 | [21] 0.951 | [23] 0.972 | [26] 0.809
active: [5] 0.902 | [8] 0.918 | [10] 0.252 | [12] 0.932 | [13] 0.872 | [14] 0.857 | [15] 0.57 | [17] 0.295 | [18] 0.593 | [19] 0.855 | [20] 0.939 | [22] 0.75 | [24] 0.758 | [25] 0.593 | [27] 0.71 | [28] 0.382 | [29] 0.859

CN1CNc2c(c(=O)n(C)c(=O)n2C)C1
inactive: [1] 0.994 | [2] 0.999 | [3] 0.998 | [4] 0.974 | [6] 0.998 | [7] 0.996 | [8] 0.988 | [10] 1.04 | [11] 0.988 | [12] 1.01 | [13] 0.998 | [14] 1.02 | [30] 1.01 | [15] 1.03 | [16] 1 | [17] 0.979 | [18] 1.01 | [19] 0.974 | [20] 0.998 | [31] 1 | [32] 1 | [21] 0.983 | [22] 1.01 | [23] 0.998 | [24] 1 | [25] 1.02 | [26] 0.953 | [27] 1.07 | [28] 1.01 | [29] 1

O=C(N/N=C\c1ccccc1Cl)c1cccnc1
inactive: [1] 1.02 | [2] 1 | [4] 0.971 | [5] 1.01 | [6] 0.932 | [7] 1.03 | [8] 1 | [9] 1.01 | [10] 0.987 | [11] 1.01 | [12] 0.996 | [13] 0.995 | [14] 0.99 | [30] 1.01 | [15] 1.03 | [16] 1.01 | [17] 0.97 | [18] 1.01 | [19] 1 | [20] 1 | [31] 0.945 | [21] 1 | [22] 1 | [23] 1 | [24] 1.01 | [25] 1.03 | [26] 0.886 | [27] 0.996 | [28] 1

O=C(N/N=C\c1ccccc1Cl)N/N=C\c1ccccc1Cl
active: [1] 0.898 | [7] 0.834 | [10] 0.363 | [15] 0.753 | [17] 0.458 | [19] 0.773 | [31] 0.909 | [22] 0.588 | [24] 0.69 | [26] 0.765 | [27] 0.707 | [28] 0.553
inactive: [2] 0.989 | [3] 1 | [4] 0.992 | [6] 0.88 | [8] 1 | [11] 0.989 | [12] 0.987 | [13] 0.945 | [14] 0.988 | [16] 1 | [18] 0.871 | [20] 1 | [32] 0.976 | [21] 0.996 | [23] 0.977 | [25] 0.769

Cc1csc2ncnc(N/N=C\c3ccccc3Cl)c12
inactive: S. cerevisiae deletion strains, locus YAR019C, strain CDC15, stronger effect = lower value 0.959 | S. cerevisiae deletion strains, locus YBL105C, strain PKC1, stronger effect = lower value 0.96 | S. cerevisiae deletion strains, locus YBR135W, strain CKS1, stronger effect = lower value 0.968 | S. cerevisiae deletion strains, locus YBR136W, strain MEC1, stronger effect = lower value 0.962 | S. cerevisiae deletion strains, locus YBR160W, strain CDC28, stronger effect = lower value 0.954 | S. cerevisiae deletion strains, locus YDL017W, strain CDC7, stronger effect = lower value 0.97 | S. cerevisiae deletion strains, locus YDL028C, strain MPS1, stronger effect = lower value 0.968 | [4] 0.967 | S. cerevisiae deletion strains, locus YDL108W, strain KIN28, stronger effect = lower value 0.962 | S. cerevisiae deletion strains, locus YDL132W, strain cdc53, stronger effect = lower value 0.958 | S. cerevisiae deletion strains, locus YDL214C, strain PRR2, stronger effect = lower value 0.961 | S. cerevisiae deletion strains, locus YDR052C, strain DBF4, stronger effect = lower value 0.977 | S. cerevisiae deletion strains, locus YDR054C, strain cdc34, stronger effect = lower value 0.952 | S. cerevisiae deletion strains, locus YDR226W, strain ADK1, stronger effect = lower value 0.969 | S. cerevisiae deletion strains, locus YDR477W, strain SNF1, stronger effect = lower value 0.958 | S. cerevisiae deletion strains, locus YER123W, strain YCK3, stronger effect = lower value 0.931 | S. cerevisiae deletion strains, locus YER133W, strain GLC7, stronger effect = lower value 0.967 | S. cerevisiae deletion strains, locus YFL009W, strain cdc4, stronger effect = lower value 0.958 | S. cerevisiae deletion strains, locus YFL029C, strain CAK1, stronger effect = lower value 0.956 | S. cerevisiae deletion strains, locus YFR003C, strain YPI1, stronger effect = lower value 0.96 | S. cerevisiae deletion strains, locus YFR019W, strain FAB1, stronger effect = lower value 0.979 | S. cerevisiae deletion strains, locus YFR028C, strain CDC14, stronger effect = lower value 0.955 | S. cerevisiae deletion strains, locus YGR040W, strain KSS1, stronger effect = lower value 0.942 | S. cerevisiae deletion strains, locus YGR052W, strain FMP48, stronger effect = lower value 1.03 | S. cerevisiae deletion strains, locus YGR092W, strain DBF2, stronger effect = lower value 0.917 | [10] 1.01 | S. cerevisiae deletion strains, locus YHR079C, strain IRE1, stronger effect = lower value 0.997 | S. cerevisiae deletion strains, locus YHR082C, strain KSP1, stronger effect = lower value 1.05 | S. cerevisiae deletion strains, locus YHR205W, strain SCH9, stronger effect = lower value 0.968 | S. cerevisiae deletion strains, locus YIL147C, strain SLN1, stronger effect = lower value 0.968 | S. cerevisiae deletion strains, locus YJL095W, strain BCK1, stronger effect = lower value 0.994 | S. cerevisiae deletion strains, locus YJL128C, strain PBS2, stronger effect = lower value 0.946 | S. cerevisiae deletion strains, locus YJL157C, strain FAR1, stronger effect = lower value 0.947 | S. cerevisiae deletion strains, locus YJR016C, strain ILV3, stronger effect = lower value 0.956 | S. cerevisiae deletion strains, locus YJR066W, strain TOR1 (second series), stronger effect = lower value 0.918 | S. cerevisiae deletion strains, locus YJR066W, strain TOR1, stronger effect = lower value 1.05 | S. cerevisiae deletion strains, locus YKL048C, strain ELM1, stronger effect = lower value 0.976 | S. cerevisiae deletion strains, locus YKL067W, strain YNK1, stronger effect = lower value 0.947 | S. cerevisiae deletion strains, locus YKL101W, strain HSL1, stronger effect = lower value 0.951 | S. cerevisiae deletion strains, locus YKL193C, strain SDS22, stronger effect = lower value 0.957 | S. cerevisiae deletion strains, locus YKL203C, strain TOR2, stronger effect = lower value 1 | S. cerevisiae deletion strains, locus YLR113W, strain HOG1, stronger effect = lower value 0.882 | S. cerevisiae deletion strains, locus YLR133W, strain CKI1, stronger effect = lower value 0.951 | S. cerevisiae deletion strains, locus YLR403W, strain SFP1, stronger effect = lower value 0.931 | S. cerevisiae deletion strains, locus YML070W, strain DAK1, stronger effect = lower value 0.935 | S. cerevisiae deletion strains, locus YMR001C, strain CDC5, stronger effect = lower value 0.957 | S. cerevisiae deletion strains, locus YMR205C, strain PFK2 (second series), stronger effect = lower value 0.973 | S. cerevisiae deletion strains, locus YMR277W, strain FCP1, stronger effect = lower value 0.966 | S. cerevisiae deletion strains, locus YNL006W, strain LST8, stronger effect = lower value 0.973 | S. cerevisiae deletion strains, locus YNL020C, strain ARK1, stronger effect = lower value 0.958 | S. cerevisiae deletion strains, locus YNL161W, strain CBK1, stronger effect = lower value 0.956 | S. cerevisiae deletion strains, locus YNL183C, strain NPR1, stronger effect = lower value 1.02 | S. cerevisiae deletion strains, locus YNL207W, strain RIO2, stronger effect = lower value 0.965 | S. cerevisiae deletion strains, locus YNL222W, strain SSU72, stronger effect = lower value 0.961 | S. cerevisiae deletion strains, locus YNL307C, strain MCK1 (second series), stronger effect = lower value 0.962 | S. cerevisiae deletion strains, locus YOL078W, strain AVO1, stronger effect = lower value 0.957 | S. cerevisiae deletion strains, locus YOL136C, strain PFK27, stronger effect = lower value 0.942 | S. cerevisiae deletion strains, locus YOR061W, strain CKA2, stronger effect = lower value 0.973 | S. cerevisiae deletion strains, locus YOR119C, strain RIO1, stronger effect = lower value 1.01 | S. cerevisiae deletion strains, locus YOR231W, strain MKK1, stronger effect = lower value 0.927 | S. cerevisiae deletion strains, locus YOR329C, strain SCD5, stronger effect = lower value 0.96 | S. cerevisiae deletion strains, locus YPL031C, strain PHO85, stronger effect = lower value 0.959 | S. cerevisiae deletion strains, locus YPL153C, strain RAD53, stronger effect = lower value 0.944 | S. cerevisiae deletion strains, locus YPL204W, strain HRR25, stronger effect = lower value 0.936 | S. cerevisiae deletion strains, locus YPL209C, strain IPL1, stronger effect = lower value 0.949 | S. cerevisiae deletion strains, locus YPL256C, strain CLN2, stronger effect = lower value 0.901 | S. cerevisiae deletion strains, locus YPR025C, strain CCL1, stronger effect = lower value 0.968 | S. cerevisiae deletion strains, locus YPR106W, strain ISR1, stronger effect = lower value 0.955 | S. cerevisiae deletion strains, locus YPR111W, strain DBF20, stronger effect = lower value 0.943 | S. cerevisiae deletion strains, strain NNK1, stronger effect = lower value 0.959 | S. cerevisiae deletion strains, strain TSCII, stronger effect = lower value 0.957
